Measles CPE = protection of cells from measles virus | Measles virus-infected cells, CPE protection, absorbance | protection (pct of control), % at 4 µM | AID 841 | 140,000 compounds, 1.5% hits; in the data active means protection mostly above about 24%, no sharp cut-off; inactive means mostly below about 26%
KCC2 mod = KCC2 (human) Cl- transport modulation; Q9H2X9; KCC2 cells, thallium flux FluoZin-2 fluorescence; B-score of Tl+ flux slope (higher = more flux/activation; lower = inhibition) at 10 µM; 190,000 compounds, 2.2% hits;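 active means thallium flux slope and its plate-corrected score both differing from the plate sample mean at a set confidence after two filtering rounds, in either direction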;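 further: slope of fluorescence scaled to starting intensity during 10 to 20 s after thallium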
ROMK mod = modulates human ROMK potassium channel activity; P48048; Tet-inducible ROMK, thallium flux fluorescence; actives lie on both sides; B-score at 10 µM; 130,000 compounds, 2% hits;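 active means signal ratio slope over the read window, or its plate-corrected B-score, at least 3 SD from the plate mean, either direction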;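 further: B-score of the F/F0 ratio slope over 7 to 12 s after thallium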
Target sequence (P48048 whole entry, looked up): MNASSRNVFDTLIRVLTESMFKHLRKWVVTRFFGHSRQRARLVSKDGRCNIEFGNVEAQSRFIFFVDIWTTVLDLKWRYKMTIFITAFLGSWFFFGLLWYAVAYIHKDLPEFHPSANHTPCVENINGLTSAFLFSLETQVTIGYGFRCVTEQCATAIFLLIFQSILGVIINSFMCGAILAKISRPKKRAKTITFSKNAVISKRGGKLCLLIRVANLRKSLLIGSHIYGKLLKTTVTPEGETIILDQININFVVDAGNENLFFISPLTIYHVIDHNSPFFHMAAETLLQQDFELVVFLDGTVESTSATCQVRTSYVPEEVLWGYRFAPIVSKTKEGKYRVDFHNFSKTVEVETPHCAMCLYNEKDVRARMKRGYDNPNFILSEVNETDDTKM
Arbovirus anti = blocks arbovirus infection; inhibition, % at 10 µM; 200,000 compounds, 0.37% hits; arbovirus infection cell-based antiviral screen; AID 1251; in the data active means inhibition above about 30%
HSV augment = HSV replication enhancement; maximum fold increase; HSV replication augmentation in cells, fold increase; 220,000 compounds, 0.005% hits; in the data active means maximum fold increase above about 1.5; inconclusive means no clear call, values can overlap the other calls; tested in PC3 cells
Each line names hits and unclear results; the compound was inactive in the other large screens. Rows were chosen to be rich in hits. Some 4% of all compounds tested hit in one or more screens of this group.

COc1ccc(N2CCN(C(=O)CCS(=O)(=O)c3ccc(OC)cc3)CC2)cc1	none (no result: Measles CPE)
CCCc1cc2c(=O)c(-c3nc4ccccc4s3)c(COCC(=O)O)oc2cc1O	none (no result: Measles CPE, ROMK mod)
CCc1sc(/C=C(/C#N)C(N)=S)cc1[N+](=O)[O-]	ROMK mod -4.4 (no result: Measles CPE)
COc1nccc(-c2ccc(F)cc2)c1C#N	none (no result: Measles CPE)
Oc1ccc(-c2n[nH]c(=S)n2-c2ccc3c(c2)OCCO3)c(O)c1	Measles CPE 60, Arbovirus anti 33 (no result: ROMK mod)
Cc1nccn1CC(=O)N/N=C/c1ccccc1O	none (no result: Measles CPE, ROMK mod, Arbovirus anti)
Cc1ccc2c(n1)sc1c(-c3ccccc3)c(C#N)c(N)nc12	none (no result: ROMK mod)
COc1cccc(C2=CC(c3ccc(N(C)C)cc3)n3ncnc3N2)c1 (centres undefined)	Arbovirus anti 46, HSV augment inconclusive (no result: KCC2 mod)
Brc1ccc(CNCc2cccs2)cc1	Measles CPE 19 (no result: HSV augment)
Cc1cc(/C=C2/SC(=O)NC2=O)c(C)n1-c1ccc(N2CCOCC2)cc1	none
CCCC(=O)N(Cc1cc2ccccc2[nH]c1=O)c1ccccc1OC	Measles CPE 38
CCCCNC(=O)CCn1nc(-c2ccccc2)ccc1=O	Measles CPE 49 (no result: ROMK mod, HSV augment)
CCOc1ccc(Br)cc1S(=O)(=O)Nc1ccc(N2CCOCC2)cc1	Measles CPE 77
O=C(CSc1ccc2nnc(-c3ccc(F)cc3)n2n1)NCC1CCCO1 (centres undefined)	none
Cc1ccc(O)c(-c2cc(C(=O)Nc3ccc(S(=O)(=O)Nc4nc(C)cc(C)n4)cc3)[nH]n2)c1	Arbovirus anti 35 (no result: ROMK mod)
COc1cc2oc3ccccc3c2cc1N(CC(=O)N(C)C)S(=O)(=O)c1ccccc1	none
COc1cccc(C(=O)Nc2nc(-c3ccc4c(c3)OCO4)cs2)c1	Arbovirus anti 42 (no result: KCC2 mod, ROMK mod)
COc1ccccc1NC(=O)C12CC3CC(C1)CC(c1ccc(C)cc1)(C3)C2	Arbovirus anti 32
Oc1c(Br)cc(C2N=C(c3ccccc3)NO2)cc1Br (centres undefined)	Arbovirus anti 33 (no result: ROMK mod)
CCOc1ccc(C2C=C(c3ccccc3)Nc3ncnn32)cc1 (centres undefined)	ROMK mod -2.7 (no result: KCC2 mod)
CCOc1cc(C(=O)OCC(=O)Nc2c(C)cccc2C)ccc1OCC(=O)N1CCOCC1	Measles CPE 33
Cc1ccc(S(=O)(=O)NCCOc2nc(N3CCOCC3)nc(N3CCOCC3)n2)cc1	Measles CPE 63 (no result: KCC2 mod)
Cc1ccc(NC(=O)CSCC(=O)N2c3ccccc3CCc3ccccc32)cc1	none
O=C1CCC(=O)N1c1ccc(CSc2nnnn2C2CCCCC2)cc1	Measles CPE 19 (no result: KCC2 mod)
CC(=O)c1ccc(N2CCN(C(=O)CCS(=O)(=O)c3ccc(C)cc3)CC2)cc1	Measles CPE 47 (no result: ROMK mod)
COc1ccc(Cl)cc1NC(=O)Cn1cccc1	Measles CPE 34
CC1Cc2ccccc2N1C(=S)NC(=O)c1cccc(Br)c1 (centres undefined)	KCC2 mod 63, ROMK mod 10
Cc1cccc(-c2nc(CS(=O)CC(=O)N3CCCCC3)c(C)o2)c1 (centres undefined)	none (no result: KCC2 mod, ROMK mod)
COc1ccc(-c2c(C)n([O-])c(C)c(C)[n+]2=O)cc1OC	none (no result: KCC2 mod, HSV augment)
Fc1ccc(COc2cccc(CNCc3ccncc3)c2)cc1	none (no result: Measles CPE)
N#CC1=C(N)OC2=C(C(=O)CCC2)C1c1ccccc1 (centres undefined)	Measles CPE 34 (no result: ROMK mod)
CC1(C)C2CCC(C2)C1(C)NC(=O)CNCc1cccs1 (centres undefined)	Arbovirus anti 30 (no result: Measles CPE)
COc1cc(/C=C/C(=O)N2CCOCC2)ccc1OCc1ccccc1	Measles CPE 94
COc1ccc(OCC(=O)NC(=S)Nc2ccc(N3CCOCC3)c(Cl)c2)cc1	KCC2 mod 36
COc1ccc(N2CCN(C(=O)c3cc4c(-c5cccc(OC)c5)nn(C)c4s3)CC2)cc1	none (no result: ROMK mod)
CCOC(=O)c1cn(Cc2ccccc2)c(C(=O)OC(C)(C)C)c1O	none (no result: Measles CPE, KCC2 mod, ROMK mod, Arbovirus anti)
Cc1cc(/C=N/NC(=O)c2ccncc2)c(C)n1-c1cccc(C(F)(F)F)c1	none (no result: Measles CPE, ROMK mod, Arbovirus anti)
CC(C)CCNC(=O)C(=O)Nc1ccccc1	none (no result: Measles CPE)
Cc1cc(C)cc(C(=O)N(c2ccccn2)C(C)c2ccco2)c1 (centres undefined)	none (no result: KCC2 mod)
COc1cc2c(C(=O)O)c(C)n(CC(C)C)c2c2ccccc12	Arbovirus anti 54 (no result: ROMK mod, HSV augment)
C=CCn1c(=S)[nH]c2nc3c(cc2c1=O)CCCC3	KCC2 mod 126 (no result: ROMK mod)
CCOCCCNc1nc2ccccc2[nH]1	Measles CPE 46 (no result: ROMK mod)
O=C(N/C(=C\c1ccc(-c2ccccc2)o1)C(=O)N1CCOCC1)c1ccccc1	KCC2 mod -7.3, ROMK mod -3 (no result: Measles CPE)
Cc1ccc(SCc2nc(-c3ccncc3)no2)cc1	none (no result: ROMK mod)
COC(=O)c1sc(NC(C)=O)c(C(=O)OC)c1C	none (no result: KCC2 mod)
CSc1ccccc1OC1CCN(Cc2ccccc2)CC1	none
CC1CCc2c(sc(NS(=O)(=O)c3ccccc3)c2C(=O)OC(C)C)C1 (centres undefined)	KCC2 mod 10
Cc1ccc2cc(/C=N/NC(=O)c3ccccc3[N+](=O)[O-])c(Cl)nc2c1	none (no result: Measles CPE)
N/C(=N\OC(=O)COc1ccc(Cl)cc1Cl)c1ccncc1	none (no result: Measles CPE)
O=C(O)c1cc(N/N=C2/CC(c3ccccc3)Oc3ccccc32)ccc1Cl (centres undefined)	Arbovirus anti 32
Fc1ccccc1Sc1ccccc1CNC1=NCCN1	none
COc1ccc(-c2csc(NC(=O)C3=NN(c4ccccc4)C(=O)CC3)n2)cc1	Arbovirus anti 31 (no result: Measles CPE)
CCN(c1ccccc1)S(=O)(=O)c1ccc(Cl)c(C(=O)N(CC2CCCO2)C2CCS(=O)(=O)C2)c1 (centres undefined)	none (no result: Measles CPE)
COc1ccc(-n2c(-c3ccc(Br)cc3)c[n+]3c2CCc2ccccc2-3)cc1	none
CCOC(=O)c1[nH]c2ccccc2c1NC(=S)Nc1ccccc1	none (no result: HSV augment)
CCN(CC(=O)N1CCN(c2ccccc2)CC1)S(=O)(=O)c1ccc(C)cc1	Measles CPE 63
N#CC(c1nc2ccccc2nc1N1CCCC1)S(=O)(=O)c1ccccc1 (centres undefined)	HSV augment inconclusive (no result: KCC2 mod)
CCCCC(=O)OCC(=O)Nc1cccc(S(=O)(=O)NC2=NCCCCC2)c1	none (no result: Measles CPE)
CCC(=O)N(C)CCc1cc2c(c(OC)c1/C=N/NS(=O)(=O)c1ccc(C)cc1)OCO2	none (no result: Measles CPE, ROMK mod, Arbovirus anti)
CCC(CC)N1CCN(CC2CC=CCC2)CC1 (centres undefined)	none (no result: Measles CPE)
COc1ccc(-c2cn3nc4c(nc3n2)CCCC4)cc1	ROMK mod -3.2 (no result: KCC2 mod, HSV augment)
CCCC(=O)N1CCN(c2ccc([N+](=O)[O-])c(NC(C)c3ccccc3)c2)CC1 (centres undefined)	KCC2 mod -4.6, ROMK mod -5.3
O=C(Nc1ccc2nc(-c3ccccc3)[nH]c2c1)c1ccco1	none (no result: ROMK mod)
COc1ccc(NC(=O)C2CCC(CNS(=O)(=O)c3cccs3)CC2)cc1 (centres undefined)	none (no result: Measles CPE)
O=C(C1CC1)N1CCN=C1SCc1ccccc1	Measles CPE 41 (no result: ROMK mod)
S=c1[nH]cnc2sc(-c3ccccc3)cc12	KCC2 mod 196, ROMK mod 7.7 (no result: Measles CPE)
Cc1csc2ncc(C(=O)N3CCc4ccccc43)c(=O)n12	KCC2 mod -2.8 (no result: Measles CPE, ROMK mod, Arbovirus anti)
CC1=NN(c2ccccc2)C(=O)/C1=C\c1cn(-c2ccccc2)nc1C	none (no result: Measles CPE)
COC(=O)CCSCC(=O)N1N=C(c2ccc(OC)cc2)CC1c1cccc(OC)c1OC (centres undefined)	none (no result: Measles CPE, KCC2 mod)
